From PubChem BioAssay
An excerpt weighted towards active compounds, which were near 19% of everything screened.
DT40 TDP1 no CPT – qHTS for Inhibitors of human tyrosyl-DNA phosphodiesterase 1 (TDP1): qHTS in cells in absence of CPT. DT40 Tdp1-/- hTDP1 cells, no CPT, ATP luminescence, 48 h. Potency, µM (highest dose often 46.2 µM), inactives show at the highest dose activity change, negative = growth inhibition, actives largely listed as inhibitors. hit rate 15% among 420,000. AID 686978, 2013; further: nearly all actives have a fitted effect of over 55% in size
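Growth of hTDP1-complemented DT40 Tdp1-knockout cells is measured by ATP luminescence after at least 48 hr compound exposure at 37 °C, with DMSO substituting for the 20 nM CPT used in the parallel screen.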
HT1080 IDH1KD tx – HT-1080 IDH1 knockdown cell toxicity (counter line); HT-1080 IDH1 knockdown viability, ATP luminescence, 48 h; Potency, µM (series often up to 46.1 µM), inactives show at the top dose activity, negative = toxicity, most hits filed as cytotoxic; hit rate 2% among 360,000;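 further: 0% = DMSO wells and -100% = cell-free medium wells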
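Viability of IDH1-knockdown HT-1080 fibrosarcoma cells was assessed by CellTiter-Glo after 48 h at 37 °C with titrated compound; concentration-effect curves were classified by fit quality and response size.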
KB-3-1 cytotox – kills parental KB-3-1 adenocarcinoma cells; KB-3-1 viability, CellTiter-Glo ATP luminescence, 72 h; Potency, µM (series often up to 46.1 µM), actives largely listed as cytotoxic; hit rate 1.4% among 400,000; further: nearly all actives have a fitted effect of over 60% in size
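KB-3-1 parental drug-naive adenocarcinoma cells in DMEM/10% FBS, incubated 72 h at 37 C with pin-transferred compounds across a concentration series. Viability by CellTiter-Glo luminescence; concentration-response curves fitted after normalization.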
TDP1 cell CPT – growth inhibition of DT40 Tdp1-/-;hTDP1 cells with camptothecin (screen for TDP1 inhibitors); chicken DT40 Tdp1-/-;hTDP1 cells + 20 nM CPT, ATP luminescence, 48 h; Potency, µM (titrated, usually from 46.2 µM), for the others: at the top dose activity change, negative = growth inhibition, actives largely listed as inhibitors; hit rate 12% among 420,000; further: nearly all actives have a fitted effect of over 55% in size
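Chicken DT40 Tdp1-/- cells complemented with human TDP1, 400 cells/well, exposed to compounds plus 20 nM camptothecin for at least 48 h at 37 C; viability read as ATP content by CellTiter-Glo luminescence.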
KB-V1 MDR tox – KB-V1 MDR subline cytotoxicity; Potency, µM (titrated, usually from 46.1 µM), hits mostly cytotoxic; hit rate 3.4% among 400,000; KB-V1 MDR cells viability, CellTiter-Glo, 72 h; further: nearly all actives have a fitted effect of over 60% in size
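KB-V1, DMEM (no phenol red) + 10% FBS; cpd pin-transferred, titration series; 72 h, 37 degrees C; CellTiter-Glo, luminescence. Data normalized, curve-fit.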
HT1080-NT tox – kills 2HG-producing HT-1080-NT fibrosarcoma cells; hit rate 1.6% among 360,000; Potency, µM (top dose mostly 46.1 µM), without a hit: at the top dose activity, negative = less viability, actives largely listed as cytotoxic; HT-1080-NT fibrosarcoma viability, CellTiter-Glo ATP luminescence, 48 h;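 further: NT is the 2HG producing partner of a matched IDH1 knockdown line; 0% = DMSO-treated cells and -100% = media-only wells without cells; nearly all actives have a fitted effect of over 55% in size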
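Toxicity toward the 2HG-producing NT line was scored as %Activity, normalised to DMSO and no-cell wells, from CellTiter-Glo luminescence after 48 hours' treatment.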
* = called active by the depositor; i = inactive; ? = inconclusive; nt = no result shown; ! = not confirmed by another sample; [ ] = remark or other dose. The call rests on the fitted dose curve; in most records, active means well fitted curve in the direction sought with a large enough effect; inconclusive means small, poorly fitted or top-dose-only effect, or another doubt; inactive means no such curve, though single readings can be large; an effect the other way counts as inactive or inconclusive. Unless noted, on the % scale 0 is the no-effect control and ±100 the full control effect; potency means the concentration at half of the fitted maximal effect.

SMILES	DT40 TDP1 no CPT	HT1080 IDH1KD tx	KB-3-1 cytotox	TDP1 cell CPT	KB-V1 MDR tox	HT1080-NT tox
Cc1c(/C=N/NC(=O)C2(O)c3ccccc3-c3ccccc32)cnn1C	-15%	17%	i	-20%	i	2%
Cc1ccccc1NCc1ccc(O)c2ncccc12	5.2µM*	0.71µM*	i	2.6µM*	?	3.2µM*
Cc1ccc(NC(=O)c2nc(S(=O)(=O)Cc3ccccc3C)ncc2Cl)cc1C	1.6µM*	16µM*	?	1.5µM*	18µM*	?
COc1ccc(C2c3ccc(O)cc3Oc3ncn4nc(-c5cccnc5)nc4c32)cc1OC (stereo unspecified)	12µM*	15µM*	?	?	i	16µM*
CCCCNC(=O)C1(C)CCCCN1C(=O)c1cc(-c2ccccc2)cs1 (stereo unspecified)	8.2µM*	?	i	13µM*	?	-39%
CCOc1ccc(NC(=O)CN(C)Cc2cc(=O)n3c(-c4ccccc4)csc3n2)cc1OCC	?	-1%	?	?	?	-6%
Cc1ccc(S(=O)(=O)/N=C2\C=C(NS(=O)(=O)c3ccccc3)C(=O)c3ccccc32)cc1	26µM*	?	i	21µM*	i	?
Nc1cc([N+](=O)[O-])ccc1Nc1ccccc1	6.5µM*	-16%	i	15µM*	i	1%
CCOC(=O)c1sc(Nc2cccc(Cl)c2)nc1C	?	?	i	-13%	i	-27%
CCCN(CCC)C(=O)Cn1c(=O)n(-c2ccc(CC)cc2)c(=O)c2ccc(C(=O)NCCc3ccccc3)cc21	7.3µM*	nt	i	12µM*	?	nt
Cc1ccc(Nc2nc(NCC3CC3)nc3ccsc23)c(C)c1	5.8µM*	6.5µM*	21µM*	3.7µM*	?	12µM*
CN(C(=O)c1cccc(NC(=O)C2CCN(C(=O)OC(C)(C)C)CC2)c1)C1CCCCC1	13µM*	-10%	i	21µM*	i	-4%
CCCCN1C[C@H](Cc2ccccc2)[C@@H](CC(=O)Nc2ccc(OC)cc2)C1=O	2%	9%	i	0%	i	15%
CC1C(=O)N(Cc2ccc([N+](=O)[O-])cc2)c2ccccc2N1C(=O)c1c(F)cccc1F (stereo unspecified)	16µM*	-29%	i	?	i	-19%
COc1ccc(CCNC(=O)c2nnn(CC(=O)Nc3ccc(C)cc3C)c2N)cc1OC	16%	?	?	-3%	i	?
CC(C)N(C)c1ncnc2c1ncn2[C@H]1CN(CCN2CCOCC2)C[C@@H](CO)O1	0%	19%	i	5%	i	?
COc1cc(/C=N/NC(=O)c2cc(-c3ccccc3Cl)nc3ccccc23)cc(OC)c1O	6.5µM*	?	i	?	i	?
CCOC(=O)CC(=O)CSc1nc2c(c(C)c1C#N)CCC2	7.3µM*	-16%	i	15µM*	i	8%
O=C(Cn1ccn(-c2ccc(F)c(F)c2)c(=O)c1=O)c1ccc(F)cc1	10%	nt	nt	-14%	nt	nt
O=C(Nc1ccc2oc(-c3ccc4ccccc4c3)nc2c1)c1ccc2c(c1)OCCO2	8.2µM*	?	i	5.8µM*	2.6µM*	?
C[C@]12CC[C@H](O)CC1=C[C@H](O)C1C2CC[C@@]2(C)C1CC[C@@]2(O)C#Cc1ccc(CN)cc1 (stereo partly specified)	?	-10%	i	-25%	i	-3%
C=C1CCC[C@]2(C)C[C@H]3OC(=O)C(CN(Cc4ccc(OC)c(OC)c4)CC(C)O)[C@H]3CC12 (stereo partly specified)	18µM*	?	i	?	i	?
O=C(CS(=O)(=O)c1cccc2nsnc12)NCc1ccccc1Cl	?	nt	i	-30%	i	nt
CC(C)(C)n1nnnc1C(c1cc2ccccc2o1)N1CCCC1 (stereo unspecified)	-29%	11%	i	-13%	?	5%
CC(C)C[C@H](N)c1nnc(S(=O)(=O)Cc2cccc(F)c2)o1	5.8µM*	?	i	5.8µM*	i	?
SMILES	DT40 TDP1 no CPT	HT1080 IDH1KD tx	KB-3-1 cytotox	TDP1 cell CPT	KB-V1 MDR tox	HT1080-NT tox
CCN(CC)C(=O)C1=C(C)N(CCCOC)C(=O)C(CC(=O)NC2CC2)C1 (stereo unspecified)	0%	-6%	i	-4%	i	-1%
CC(C)C1N(c2ccccc2)C(N)=C(C#N)C1(C#N)C#N (stereo unspecified)	23µM*	-3%	i	?	?	-8%
CCCCc1nn2c(=O)cc(COC(=O)c3ccc(NC(=O)CCc4ccccc4)cc3)nc2s1	-1%	nt	i	-8%	i	nt
COC(=O)[C@@]12C[C@@H](CC(=O)NCc3ccc(C)o3)C(=O)N(CCc3ccc(OC)c(OC)c3)C1=CCC(C)(C)C2	8.2µM*	-16%	?	9.2µM*	18µM*	-22%
CC[C@]12c3[nH]c4ccc(Cl)cc4c3CCN1C(=O)[C@@H](CC(=O)NCCc1ccccn1)C[C@@H]2C(=O)N1CCN(C(=O)c2ccco2)CC1	?	-1%	i	-27%	i	0%
CCOC(=O)C1(C)CCN1C(=O)c1cccc(Cl)c1 (stereo unspecified)	-26%	0%	i	?	i	-2%
S=C1NC[C@H](Cc2cccc3ccccc23)N1CC1CCCCC1	23µM*	-10%	i	?	i	-9%
CCOC(=O)c1ccc(CN(Cc2ccc(C)cc2)S(=O)(=O)c2ccc(NC(C)=O)cc2)cc1	15µM*	nt	nt	?	nt	nt
CCOC(=O)N1CCN(c2ncc(C(F)(F)F)cc2Cl)CC1	?	-2%	i	?	i	-4%
CC(C)C[C@H](NC(=O)c1[nH]cnc1C(=O)N[C@@H](C)c1ccccc1)C(=O)OC(C)(C)C	?	?	?	?	i	?
N#CC1(c2ccc(NC(=O)c3ccccc3F)cc2)CCCC1	?	-6%	?	?	23µM*	-7%
COc1ccc2c(c1)OC[C@H]1[C@H]2N2C(=O)c3cc(Cl)ccc3NC(=O)[C@@]2(C)[C@H]1c1ccccc1	?	-4%	i	?	i	-1%
C/C(=N\Nc1nc2ccccc2c(=O)n1O)c1ccco1	?	-26%	21µM*	-27%	15µM*	-3%
Cc1ccc(C)c(Cn2c(SCC(=O)N(C)Cc3ccccc3)nc3ccccc32)c1	26µM*	nt	i	26µM*	i	nt
COc1cc(C(=O)NC(=S)Nc2ccc([N+](=O)[O-])cc2C)cc(OC)c1OC	?	-9%	i	-20%	2.1µM*	-26%
CCOCCCn1c(SCC(=O)Nc2ccccc2OC)nc2c(oc3ccccc32)c1=O	26µM*	nt	i	?	i	nt
O=C(C=CC=Cc1ccccc1)c1ccc([N+](=O)[O-])cc1	21µM*	-6%	i	23µM*	i	-1%
COc1ccc([C@H]2C[C@@H](O)[C@H](n3cc(C4CC4)nn3)CN2C(=O)c2cccs2)cc1	?	2%	i	-25%	i	9%
